Compound activity as filed in PubChem BioAssay.
BAZ2B inh – qHTS Assay for Inhibitors of BAZ2B; AID 504333, 2011; Bromodomain adjacent to zinc finger domain protein 2B (Homo sapiens), Q9UIF8; Potency, µM (titrated, usually from 114 µM), for inactives: at the highest dose activity change, negative = inhibition, most hits filed as inhibitors; 360,000 compounds, 4.4% hits; AlphaScreen BAZ2B-H3K14Ac peptide displacement; further: on the % scale 0 is the no-effect control and ±100 the full control effect; nearly all actives have a fitted effect of over 60% in size
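BAZ2B (50 nM) with biotin-H3(5-23)K14Ac peptide (50 nM) in PBS pH 7.4, 0.01% Tween-20, preformed 30 min, then compound 30 min at room temperature; top concentration 110uM. AlphaScreen streptavidin donor/nickel chelate acceptor beads (10 ug/mL final), 20 min dark, signal read.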
12-LOX inh – Primary qHTS assay for inhibitors of human arachidonate 12S-lipoxygenase (ALOX12): Round 2. purified 12hLO, xylenol orange hydroperoxide absorbance. Potency, µM (doses to about 108 µM), for inactives: at the highest dose activity change, negative = inhibition, hits mostly inhibitors. 580,000 compounds, 1.1% hits. AID 1671190, 2021; further: on the % scale 0 is the no-effect control and ±100 the full control effect
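Purified human 12hLO at 150 nM in 25 mM Hepes, 0.01% Triton X-100, pH 7.0, preincubated 15 min at room temperature with compound. Reaction started with 40 uM arachidonic acid, 30 min at room temperature. Hydroperoxide measured by Fe-xylenol orange, 573/405 nm absorbance ratio.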
HP1b chromo inh – HTS for Inhibitors of HP1-beta Chromodomain Interactions with Methylated Histone Tails. 390,000 compounds, 0.56% hits. AID 540317, 2011. Potency, µM (titrated, usually from 114 µM), for the others: top-dose activity change, negative = inhibition, actives largely listed as inhibitors. AlphaScreen HP1-beta / biotin-H3K9me3 peptide binding. Chromobox protein homolog 1 (Homo sapiens), P83916; further: nearly all actives have a fitted effect of over 70% in size
Target sequence (P83916 whole entry, looked up): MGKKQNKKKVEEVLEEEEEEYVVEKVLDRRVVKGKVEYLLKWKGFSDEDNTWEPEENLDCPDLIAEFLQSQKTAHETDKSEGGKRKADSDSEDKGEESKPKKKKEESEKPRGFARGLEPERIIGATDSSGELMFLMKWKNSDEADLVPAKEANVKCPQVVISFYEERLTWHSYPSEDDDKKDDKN
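Compound inhibition of the preformed complex between 50 nM HP1-beta and 50 nM biotinylated H3K9me3 peptide was read by AlphaScreen. Buffer was PBS pH 7.4 with 0.01% Tween-20. Incubations ran 30 min at room temperature, with 10 ug/mL donor/acceptor beads.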
G9a block – qHTS Assay for Inhibitors of Histone Lysine Methyltransferase G9a; 350,000 compounds, 8.8% hits; G9a H3K9 monomethylation, AlphaScreen, 2 h; AID 504332, 2011; Potency, µM (highest dose often 102 µM), inactives show at the top dose activity, negative = inhibition, actives largely listed as inhibitors; further: on the % scale 0 is the no-effect control and ±100 the full control effect; nearly all actives have a fitted effect of over 75% in size
Target sequence (Q96KQ7 913-1193 limits assumed): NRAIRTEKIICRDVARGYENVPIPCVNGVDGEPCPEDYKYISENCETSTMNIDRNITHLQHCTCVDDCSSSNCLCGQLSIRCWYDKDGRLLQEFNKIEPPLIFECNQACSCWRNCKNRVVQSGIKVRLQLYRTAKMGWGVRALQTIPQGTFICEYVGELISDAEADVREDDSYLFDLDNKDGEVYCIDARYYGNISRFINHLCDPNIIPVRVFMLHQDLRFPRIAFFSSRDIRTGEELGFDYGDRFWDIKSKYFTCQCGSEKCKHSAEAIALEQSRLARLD
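Methyltransferase reactions run at room temperature for 2 h (20 nM enzyme, 500 nM biotin-H3K9 peptide, 20 uM SAM) after a 15 min compound preincubation; product detected by AlphaScreen beads and anti-H3K9me1 antibody.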
Sfp inh – qHTS Assay for Inhibitors of Bacillus subtilis Sfp phosphopantetheinyl transferase (PPTase). 4'-phosphopantetheinyl transferase ffp (Bacillus subtilis), Q9F4F7. Biochemical Sfp PPTase activity, qHTS. Potency, µM, inactives show largest response in the series, negative = inhibition, hits mostly inhibitors. 310,000 compounds, 3.5% hits;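 further: the enzyme is Sfp with the accession as filed and its product quenches rhodamine fluorescence; 0% = enzyme reaction without inhibitor and -100% = no enzyme wells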
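After 15 min at room temperature with compound, 15 nM Sfp received 5 uM rhodamine-CoA plus 12.5 uM BHQ-2-ybbR (50 mM Hepes pH 7.6, 10 mM MgCl2). Rate came from the fluorescence difference over 30 min, ex 525/em 598 nm.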
JMJD2A Tudor – qHTS Assay for Inhibitors of JMJD2A-Tudor Domain. 390,000 compounds, 4.4% hits. Potency, µM (doses to about 114 µM), inactives show at the top dose activity change, negative = inhibition, actives largely listed as inhibitors. AlphaScreen JMJD2A-Tudor / H3K4me3 peptide binding. Lysine-specific demethylase 4A (Homo sapiens), O75164; further: on the % scale 0 is the no-effect control and ±100 the full control effect; nearly all actives have a fitted effect of over 50% in size
* hit, by the source's call; ? = inconclusive; nt = not tested or not shown; [ ] = another dose, or the depositor's remark. This is a sample that favours compounds with a hit; in the whole collection about 8.7% have one here. The call rests on the fitted dose curve; in most records, active means well fitted curve in the direction sought with a large enough effect; inconclusive means small, poorly fitted or top-dose-only effect, or another doubt; inactive means no such curve, though single readings can be large; an effect the other way counts as inactive or inconclusive. Potency means the concentration at half of the fitted maximal effect.

SMILES | BAZ2B inh | 12-LOX inh | HP1b chromo inh | G9a block | Sfp inh | JMJD2A Tudor
Cc1ccc(C(C(=O)NC2CCCCC2)N(C)c2ccccc2)cc1 (centres undefined) | nt | 4% | nt | nt | nt | nt
CC(C)(S)[C@@H](N)C(=O)O | 45µM* | ? | -19% | ? | 50µM* | 4µM*
O=C(CN1C(=O)CC(c2ccco2)Sc2ccccc21)Nc1ccc(Br)cc1 (centres undefined) | -3% | 0% | 6% | 3%[59 µM] | nt | -19%
N#C/C(=C\c1ccc(O)c(O)c1)C(=O)NCCc1ccccc1 | 11µM* | ? | ? | 9.5µM* | nt | ?
CCOc1ccc(CCNC(=O)c2sc3nc4n(c(=O)c3c2C)CCCC4)cc1OCC | 56µM* | 3% | 71% | -35%[59 µM] | nt | -14%
CCc1c(C)sc(NC(=O)c2cc(-c3ccco3)on2)c1C#N | -1% | ? | -14% | 13µM* | ? | -19%
CC(C)C[C@@H](CNCC(=O)[C@H](Cc1c[nH]c2ccccc12)NC(=O)c1[nH]cnc1C(=O)N[C@@H](C)CN)NC(=O)c1nc[nH]c1C(=O)N[C@@H](C)C(=O)O | nt | ? | 27% | nt | nt | 50µM*
Nc1nc(-c2ccco2)nn1C(=O)c1cccnc1 | 7% | -7% | 63% | 50µM* | -3% | -6%
Cc1cc(Cl)c(OCCN2C(=O)NC(C)(C)C2=O)c(Br)c1 | 1% | 0% | 30% | -1% | 23% | 9%
COc1ccc(-c2cc(C[C@H]3CNCC[C@H]3CC(=O)N3CCN(c4ccccc4OC)CC3)no2)cc1 | nt | 28µM* | nt | nt | nt | nt
CC[n+]1ccc(C)c2cc(S(=O)C(F)(F)F)ccc21 (centres undefined) | -5% | nt | -11% | ? | -3% | -29%
COc1ccc(NC(=O)c2cc(=O)[nH]c3ccccc23)cc1 | -6% | -13% | 27% | 13% | -9% | 8%
COc1ccc(C(=O)NCCC2CCN(C(=O)Nc3ccccc3)CC2)cc1OC | nt | 2% | nt | nt | nt | nt
Cc1nnc(SCC(=O)c2ccc(S(=O)(=O)N3CCOCC3)cc2)n1-c1ccccc1 | -4% | ? | -7% | ? | 32µM* | ?
CC(=O)NC1=NN(C(C)=O)C(C)(c2ccccc2)S1 (centres undefined) | 45µM* | 17% | 9% | ? | 9% | -2%
O=C(Nc1ncccc1O)c1cccc(S(=O)(=O)N2CCN(c3ccc(F)cc3)CC2)c1 | -17% | 1% | 7% | 79µM* | nt | -32%
CCOc1ccc(S(=O)(=O)n2nc(C)c(S(=O)(=O)N3CCOCC3)c2C)cc1 | ? | -1% | 7% | 50µM* | -1% | -15%
Cc1ccc(C(C)C)c(OCC(=O)N/N=C/c2cccn2C)c1 | 25µM* | 0% | ? | nt | 0% | ?
Cn1c(CSCc2ccccc2Cl)n[nH]c1=S | -26% | ? | 9% | nt | -11% | ?
O=C1COc2ccc(NC(=O)c3ccccc3C(=O)O)cc2N1 | -17% | -22% | 31% | ? | 79µM* | -9%
COc1ccccc1CNC(=O)c1cccc(C)c1 | nt | 20% | nt | nt | nt | nt
CCN(CC)C(=O)CC(c1ccc(N(C)C)cc1)c1c(OC)cc(OC)c2ccc(=O)oc12 (centres undefined) | ? | -12% | -18% | ? | 9% | 45µM*
COc1ccccc1NC(=S)NCc1ccc2c(c1)cc(C)n2C | 25µM* | ? | ? | ? | 9% | 50µM*
